Bioassay records: PubChem, National Center for Advancing Translational Sciences (NCATS)
The list is not random: actives were taken first. Their share in the collection is about 10%.
NIH3T3 tox = cytotoxic compounds in NIH 3T3 cells; NIH 3T3 viability, CellTiter-Glo ATP luminescence, 48-72 h; Potency, µM (doses to about 96.7 µM), for inactives: top-dose activity change, negative = cytotoxicity, usual class: inhibitors; 94,000 tested, 4.3% active; also: nearly all actives have a fitted effect of over 55% in size
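Cells were seeded at 400 per well, treated with pin-transferred compound, and kept 48 or 72 hr at 37 °C before CellTiter-Glo addition and luminescence imaging of cellular ATP.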
GPT2 inh = GPT2 alanine aminotransferase inhibition; Recombinant GPT2, coupled pyruvate oxidase/HRP Amplex Red fluorescence; Potency, µM (series often up to 57.7 µM), for inactives: top-dose activity change, negative = inhibition, actives largely listed as inhibitors; 100,000 tested, 0.25% active; AID 1671188; also: nearly all actives have a fitted effect of over 60% in size
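Inhibition is scored from Amplex Red fluorescence generated when pyruvate oxidase and HRP act on pyruvate released by GPT2. Reactions contain 10ng/uL enzyme, 250uM a-KG and 2mM L-alanine and run 30 min at room temperature.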
Luciferase inh = inhibitors of firefly (Photinus pyralis) luciferase; P08659; Potency, µM (highest dose often 115 µM), usual class: inhibitors; purified P. pyralis luciferase, luminescence, biochemical; 76,000 tested, 2.5% active; AID 1347043; also: nearly all actives have a fitted effect of over 65% in size
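Luminescence read by CCD imager after adding enzyme (10nM final) to wells holding compound, titrated in qHTS. Substrates 10uM each D-luciferin and ATP; buffer 50mM Tris acetate pH 7.5, 10mM Mg acetate, Tween-20, BSA.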
hNpr1 antagonist = human Npr1 receptor antagonism; P16066; HEK293 hNpr1 GloSensor cGMP, ANP-stimulated luminescence; Potency, µM (doses to about 46.3 µM), inactives show at the highest dose activity change, negative = inhibition, usual class: inhibitors; 76,000 tested, 1.6% active; calls by dose curve; also: nearly all actives have a fitted effect of over 60% in size
Target sequence (P16066 whole entry, looked up): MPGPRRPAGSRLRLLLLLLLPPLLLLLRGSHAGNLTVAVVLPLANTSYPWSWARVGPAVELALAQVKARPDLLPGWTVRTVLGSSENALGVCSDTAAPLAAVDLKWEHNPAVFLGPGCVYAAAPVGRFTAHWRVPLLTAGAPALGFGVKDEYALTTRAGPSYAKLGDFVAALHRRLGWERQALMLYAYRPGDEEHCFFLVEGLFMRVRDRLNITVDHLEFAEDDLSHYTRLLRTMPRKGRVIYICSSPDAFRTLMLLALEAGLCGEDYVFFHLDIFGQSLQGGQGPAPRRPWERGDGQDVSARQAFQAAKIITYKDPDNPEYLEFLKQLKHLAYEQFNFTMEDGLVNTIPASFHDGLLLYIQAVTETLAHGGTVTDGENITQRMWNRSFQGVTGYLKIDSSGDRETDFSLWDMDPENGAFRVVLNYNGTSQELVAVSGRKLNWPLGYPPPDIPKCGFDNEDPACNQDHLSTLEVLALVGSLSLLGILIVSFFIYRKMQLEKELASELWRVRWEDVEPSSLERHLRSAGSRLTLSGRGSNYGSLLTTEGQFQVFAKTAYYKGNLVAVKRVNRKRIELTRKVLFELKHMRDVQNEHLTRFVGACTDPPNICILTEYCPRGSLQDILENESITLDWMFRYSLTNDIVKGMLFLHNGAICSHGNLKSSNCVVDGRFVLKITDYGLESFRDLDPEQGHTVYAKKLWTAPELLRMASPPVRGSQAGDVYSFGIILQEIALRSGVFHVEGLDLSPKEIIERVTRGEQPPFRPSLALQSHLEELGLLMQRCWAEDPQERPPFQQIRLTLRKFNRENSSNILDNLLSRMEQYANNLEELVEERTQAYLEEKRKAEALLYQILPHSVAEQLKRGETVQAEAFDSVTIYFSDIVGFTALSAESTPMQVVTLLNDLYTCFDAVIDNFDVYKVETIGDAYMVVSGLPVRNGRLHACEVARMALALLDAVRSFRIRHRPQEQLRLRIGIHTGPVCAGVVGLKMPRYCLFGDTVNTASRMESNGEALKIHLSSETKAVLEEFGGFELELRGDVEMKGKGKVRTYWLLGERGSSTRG
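HEK293 cells stably expressing human Npr1 and cGMP GloSensor pGS-40F, loaded 2 h with 2% GloSensor reagent, given compound 30 min at room temperature. Luminescence read before and 20 min after 0.1 nM hNppA.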
HEK293 tox = cytotoxic compounds in HEK 293 cells; HEK 293 viability, ATP luminescence (CellTiter-Glo), 48-72 h; Potency, µM (titrated, usually from 115 µM), inactives show top-dose activity change, negative = cytotoxicity, hits mostly inhibitors; 94,000 tested, 6.6% active; AID 1345083; also: nearly all actives have a fitted effect of over 60% in size
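qHTS cytotoxicity; HEK 293, 250 cells/well; compound pinned; 48 or 72 hr, 37 degree Celsius, 5% CO2, 95% humidity; CellTiter-Glo, 10 min RT; luminescence (ATP).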
The depositor's hits bear a star; i = inactive; ? = inconclusive; · = no result shown; [ ] = dose if it differs, or a comment. Unless noted, calls follow the shape of the dose curve; as a rule, active = well fitted curve in the direction sought with a large enough effect; inconclusive = small, poorly fitted or top-dose-only effect, or another doubt; inactive = no such curve, though single readings can be large; an effect the other way counts as inactive or inconclusive. % is scaled to controls: 0 for no effect and ±100 for the full control effect; potency is read from the fitted curve at half-maximal effect.

SMILES | NIH3T3 tox | GPT2 inh | Luciferase inh | hNpr1 antagonist | HEK293 tox
Cc1ccc(-c2cccc(CN3CCCC3C(=O)N3CCCCC3)c2)cc1Cl (centres undefined) | 31.6µM* | · | · | · | 31.6µM*
OCC1(Cc2cccc(Cl)c2)CCCNC1 (centres undefined) | -6.6% | i | i | 5.4% | 0.2%
CC(C)N1CC(C(=O)NCc2ccc(F)cc2)NC1=O (centres undefined) | -27.4%[138 µM] | 4.7%[88.5 µM] | · | · | -26.3%[172 µM]
O=C(NCc1ccc(F)cc1)C1CCc2sc(C(=O)N3CCCC3)cc2C1 (centres undefined) | ? | i | i | -2.0% | 50.1µM*
COc1ccc(F)cc1-c1ccc(CN2CCC(NC(=O)c3ccc(Cl)nc3)C2)cc1 (centres undefined) | 31.6µM* | · | · | · | 31.6µM*
Cn1ncc2c(C(=O)Nc3cccc(C(F)(F)F)c3)cc(-c3ccccc3C(F)(F)F)nc21 | 28.2µM* | · | · | · | 22.4µM*
O=C1COc2ccc(-c3ccncc3)nc2CN1Cc1ccc(C(F)(F)F)cc1 | ? | -9.5%[88.5 µM] | i | -6.8%[70.6 µM] | 79.4µM*
COc1ccc(CC(=O)N2CCC(c3n[nH]c(=O)n3-c3ccc(C)cc3)CC2)cc1 | 31.6µM* | i | i | 0.0% | -7.9%
CC(=O)c1cccc(NC(=O)N2C[C@H](c3nc(-c4ccncc4)no3)[C@@H](C)C2)c1 | -21.5% | i | i | 0.6% | -29.2%
O=C(Nc1ccccc1)N1CCCC(C(=O)N2CCC(c3nc4ccncc4[nH]3)C2)C1 (centres undefined) | -25.3% | i | · | · | -10.3%
Cc1ccc(-c2ccc(CN)cc2)cc1Cl | 31.6µM* | -11.0%[88.5 µM] | · | · | 31.6µM*
COc1ccccc1N1CCN(C(=O)c2cc3cn(C4CCCC4)cc3s2)CC1 | -17.3% | i | i | -14.9% | ?
COCCn1c(=O)c(C(=O)N2CCN(C(=O)c3ccccc3Cl)CC2)nc2cccnc21 | -12.1% | i | · | · | -4.0%
CCCN1CCC2(CCN(C(=O)c3ccc(Cl)cc3)CC2)Oc2ccccc21 | ? | 1.0% | i | 11.1% | ?
O=C(c1ccc(F)cc1)N1CCn2c(nn(-c3ccc([N+](=O)[O-])cc3)c2=O)C1 | -15.4% | ? | i | -0.3% | i
CCc1nc(-c2ccc(OC3CCN(C(=O)COc4ccc(F)cc4)C3)cc2)no1 (centres undefined) | ? | ? | i | ? | ?
CCC(=O)N1CCc2ccc(OCc3nc(C(=O)NCCOC)co3)cc2C1c1ccc(C)cc1 (centres undefined) | -27.7% | 3.5% | i | 0.3% | 28.2µM*
O=C1COc2ccc(-c3ccncc3)nc2CN1Cc1ccccc1 | ? | i | i | -17.3%[70.6 µM] | ?
O=C(NC1CCCCC1)O[C@@H]1CO[C@H]2[C@@H]1OC[C@@H]2n1nnnc1Sc1ccccc1 | ? | 4.9%[88.5 µM] | i | -10.7%[70.6 µM] | 100µM*
COCCNC(=O)C1(C)CCc2cnc(NCc3ccccc3)nc21 (centres undefined) | 89.1µM* | 0.8%[88.5 µM] | i | 7.5%[70.6 µM] | -26.2%[172 µM]
CN1CCN(c2nc3c(c(=O)[nH]2)CCN(Cc2ccccc2C(F)(F)F)CC3)CC1 | -29.6% | -8.0% | i | -1.5% | 79.4µM*
CCc1nn(-c2ccc(OC)cc2)c(Oc2ccccc2F)c1CCC(=O)N1CCSCC1 | 44.7µM* | -20.9% | i | -10.5% | 31.6µM*
O=C(Nc1ccccc1)Nc1ccc([C@H]2OCC(=O)N(Cc3ccncc3)[C@@H]2CO)cc1 | ? | ? | i | 3.2%[70.6 µM] | -20.5%[172 µM]
CCC(=O)N1CCc2c(C(=O)NCc3cc(OC)ccc3OC)cccc21 | -17.9% | -19.8% | i | -2.9% | ?
COc1cccc(C(=O)N2CC(Oc3ccccc3-c3nc(-c4cnccn4)no3)C2)c1 | ? | i | i | -5.9% | ?
SMILES | NIH3T3 tox | GPT2 inh | Luciferase inh | hNpr1 antagonist | HEK293 tox
COc1ccccc1-c1cccc(CN2CCCC(C(=O)N3CCN(c4ncccn4)CC3)C2)c1 (centres undefined) | ? | i | · | · | 15.8µM*
Cc1ncsc1C1N(C2CCN(S(=O)(=O)c3ccccc3)CC2)C(=O)C12CCCC2 (centres undefined) | -19.6% | i | i | 3.8% | ?
COC(=O)[C@H](NC(=O)c1cc(-c2ccccc2)nc2ccccc12)c1ccccc1 | · | -1.8% | · | · | ·
CN(C(=O)Nc1ccc(Cl)cc1)C1CCCc2ccccc21 (centres undefined) | ? | i | 28.2µM* | -6.5%[70.6 µM] | 89.1µM*
Cc1ccc(Nc2ccnc(N3CCC(C(=O)NCCCc4ccccc4)CC3)n2)cc1 | 12.6µM* | i | · | · | ?
COc1cccc(CNC(=O)c2nc3cccnc3n(Cc3ccccc3)c2=O)c1 | ? | i | · | · | ?
CC(C(=O)NCCc1ccccc1)N1C(=O)COc2ccc(C(=O)COc3ccc(Cl)cc3)cc21 (centres undefined) | ? | -1.1% | i | -3.9% | 44.7µM*
Cc1ccc(CC(=O)N2CCN(c3cc(-c4cccs4)[nH]n3)CC2)cc1 | ? | i | i | -21.2% | ?
Cn1ncc2c(C(=O)Nc3cccc(C(F)(F)F)c3)cc(-c3ccc(C(F)(F)F)cc3)nc21 | 7.94µM* | · | · | · | 11.2µM*
O=C(Cc1ccccc1)N1CCC(N2CC(OCC3CC3)C23CCOCC3)CC1 (centres undefined) | -11.2% | i | i | 5.5% | -5.1%
Cc1cc(=O)n(CC(=O)Nc2ccc(C)c(Cl)c2)c(N2CCN(c3ccccc3)CC2)n1 | ? | i | i | -9.7% | ?
CC(C)(C)C(=O)NCCNC(=O)c1cccc(-c2ccc(C(F)(F)F)cc2)c1 | 44.7µM* | i | · | · | 25.1µM*
O=C(Nc1cccc(F)c1)N1CCOc2ccc(CN3CCc4ccccc4C3)cc2C1 | ? | 1.8% | i | -22.8% | ?
CCCCNC(=O)CC(c1ccc(OC)cc1OC)c1c[nH]c2c(CC)cccc12 (centres undefined) | ? | 1.7% | i | -18.8% | ?
OCC1(CC2CC2)CCCN(Cc2noc(C3CC3)n2)C1 (centres undefined) | -22.1% | -11.8% | i | 2.7% | -15.2%
Cc1nc(-c2ccccc2)n(CC(=O)Nc2cccc(Cl)c2)c(=O)c1CCO | ? | i | i | ? | 25.1µM*
Cc1ccc(Nc2ccnc(N3CCC(C(=O)NC4CCCC4)CC3)n2)cc1 | 35.5µM* | i | · | · | 44.7µM*
Cc1csc(Nc2ccc3ncn(C)c(=O)c3n2)n1 | ? | -17.0%[88.5 µM] | i | 1.6%[70.6 µM] | ?
O=C(NCc1ccccc1Cl)c1ccc2nnc(-c3ccc(OC(F)(F)F)cc3)n2c1 | ? | -11.6% | · | · | ?
O=C(Cc1ccc(F)cc1)NC1CCN(Cc2ccc(-c3ccsc3)cc2)C1 (centres undefined) | ? | -1.7% | · | · | ?
Cc1nc(-c2ccc(F)cc2)n(Cc2nc(-c3ccc(OC(C)C)cc3)oc2C)c(=O)c1CCO | -11.7% | ? | i | -5.6% | -8.1%
